ClpP mod: qHTS Assay for Activators of ClpP; AID 651965, 2013; purified B. subtilis ClpP, FRET peptide cleavage, 20 min; Potency, µM (top dose mostly 57.5 µM), for inactives: at the top dose activity change, negative = active; ATP-dependent Clp protease proteolytic subunit (Bacillus subtilis (strain 168)), P80244; actives 1.9% (n = 340,000); active = well fitted falling curve with a large enough effect; inconclusive = small, poorly fitted or top-dose-only effect; inactive = no such curve, though single readings can be large or run the other way; also: potency is read from the fitted curve at half-maximal effect; the source files actives as falling curves though it sought activators and does not explain the sign; nearly all actives have a fitted effect of over 65% in size
Target sequence (P80244 whole entry, looked up): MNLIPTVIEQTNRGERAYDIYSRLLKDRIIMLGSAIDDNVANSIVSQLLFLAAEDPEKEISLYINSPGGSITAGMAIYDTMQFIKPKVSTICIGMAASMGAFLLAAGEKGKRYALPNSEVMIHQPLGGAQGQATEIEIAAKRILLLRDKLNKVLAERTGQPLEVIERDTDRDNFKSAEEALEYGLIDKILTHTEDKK
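FRET quenching reversal measured ClpP activation: 10 microg/mL B. subtilis ClpP at pH 8 with the FRET-FV decapeptide, read at 430 nm after 320 nm excitation. The 20-min minus 0-min signal was scaled between DMSO/no-enzyme wells and ADEP (5.8 microM final).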
p53 reactivator: qHTS assay for re-activators of p53 using a Luc reporter. H1299 p53-A138V BP100-luciferase reporter, luminescence, 24 h. Potency, µM (doses to about 92.2 µM), for inactives: at the top dose activity change, positive = activation, actives largely listed as activators. actives 0.063% (n = 320,000). AID 504706, 2011; also: potency is read from the fitted curve at half-maximal effect; % of control where 0% means no effect; nearly all actives have a fitted effect of over 45% in size
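p53-null H1299 cells stably carrying temperature-sensitive p53-A138V and a BP100-luciferase reporter were pinned with compounds (4-point, 1:5 series) and held 24 hrs at 37 deg C. Luminescence was read 10 min after detection reagent.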
Nrf2 activator: qHTS of Nrf2 Activators | AREc32 ARE-luciferase reporter (MCF7-derived line), luminescence, 24 h | AID 624171, 2012 | Potency, µM (highest dose often 46.1 µM), without a hit: top-dose activation, usual class: activators | actives 0.31% (n = 410,000); also: potency is read from the fitted curve at half-maximal effect; % of control where 0% means no effect; nearly all actives have a fitted effect of over 65% in size
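Reporter line AREc32 (ARE-Fluc), seeded overnight in OPTI-MEM with 5% FBS; compound pin-transferred, 24 hr at 37 deg C, 5% CO2; luminescent read-out.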
A549 viability: Nrf2 qHTS screen for inhibitors: counterscreen for cytotoxicity. Potency, µM (top dose mostly 46 µM), without a hit: at the top dose activity change, negative = cytotoxicity, hits mostly inhibitors. actives 0.16% (n = 390,000). A549 ARE-Fluc cells, CellTiter-Fluor viability, 18-24 h; also: potency is read from the fitted curve at half-maximal effect; % is scaled to controls: 0 for no effect and ±100 for the full control effect
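A549 ARE-Fluc cells in 5% FBS OPTI-MEM, 5000 cells/well, rested 2 h then exposed to compounds in concentration-response for 18-24 h at 37 °C. Viability by CellTiter-Fluor fluorescence (Ex 405/Em 525) after 30 min; luciferase luminescence (BugLite, 15 min, RT) read afterwards.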
miR-21 act: qHTS Assay for Modulators of miRNAs and/orActivators of miR-21. HeLa miR-21 FLuc reporter, luciferase, 48 h. Potency, µM (doses to about 38.3 µM), without a hit: at the highest dose activity change, positive = activation, most hits filed as activators. 340,000 tested, under 10 active;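 also: % of control where 0% means no effect; miR-21 action dims this reporter so a rising signal means less miR-21 action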
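HeLa cells stably expressing CMV-driven firefly luciferase with a downstream miR-21 binding sequence, endogenously expressing miR-21, were treated with titrations (up to about 40uM final) for 48 hours at 37 degree Celsius. Luciferase luminescence was read after lysis.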
Nrf2 inh: Nrf2 qHTS screen for inhibitors; A549 ARE-Fluc reporter, luciferase luminescence, 18-24 h; actives 2.1% (n = 360,000); Potency, µM (top dose mostly 46 µM), for the others: at the highest dose activity change, negative = inhibition, usual class: inhibitors; also: potency is read from the fitted curve at half-maximal effect; % is scaled to controls: 0 for no effect and ±100 for the full control effect; nearly all actives have a fitted effect of over 60% in size
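Cells were seeded and rested 2 h, then exposed to compounds for 18-24 h. CellTiter-Fluor was read first as a viability measure. BugLite was added 15 min before the final luminescent read of ARE-luciferase activity in A549 cells.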
An asterisk follows results filed as active; ? = inconclusive; / = no result shown; [ ] = another dose, or the depositor's remark. The list is not random: actives were taken first. Their share in the collection is about 3.7%. Unless noted, calls follow the shape of the dose curve; as a rule, active = well fitted curve in the direction sought with a large enough effect; inconclusive = small, poorly fitted or top-dose-only effect, or another doubt; inactive = no such curve, though single readings can be large; an effect the other way counts as inactive or inconclusive.

SMILES	ClpP mod	p53 reactivator	Nrf2 activator	A549 viability	miR-21 act	Nrf2 inh
c1ccc(C(c2ccccc2)N2CCN(c3nc4ccccc4n4cnnc34)CC2)cc1	-5%	-6%	0%	-17%	6%	18µM*
O=C(CSC1=NCCS1)Nc1ccc(S(=O)(=O)N2CCCCCC2)cc1	1%	25%	0%	-27%	-1%	15µM*
COc1ccc(N2CCN(S(=O)(=O)CCNC(=O)COc3cccc(OC)c3)CC2)cc1	-10%	0%	1%	3%	7%	-13%
CC(C)(C)C(=O)NNC(=O)COc1ccc2ccccc2c1Br	-1%	-3%	0%	?	-1%	12%
Cc1ccccc1-c1csc(C(C)(O)c2cccnc2)n1 (stereo not given)	-3%	/	3%	/	/	/
Cc1nn(-c2ccccc2)c2c1N(CCCC(=O)NCc1ccc(N(C)C)cc1)C(=O)CS2	-3%	/	4%	-11%	4%	-35%
Cc1cc([N+](=O)[O-])ccc1NCc1ccccc1	-2%	-4%	4%	?	6%	18µM*
O=C(CCc1ccccc1)NC(c1cccs1)c1cc(Cl)c2cccnc2c1O (stereo not given)	/	?	-1%	?	?	16µM*
O=C(CSc1nc(-c2ccccc2)c(-c2ccccc2)o1)N1CCOCC1	32µM*	-6%	-1%	16%	3%	?
COC(=O)c1cc(=O)nc2sc(-c3ccc(F)cc3)nn12	28µM*	3%	0%	-9%	-3%	7%
CCOc1ccccc1NC(=O)CSc1nncc2ccccc12	/	6%	29%	-13%	-1%	23µM*
Cc1sc(NC(=O)c2ccco2)c(C(c2ccccc2)N2CCC(C)CC2)c1C (stereo not given)	28µM*	0%	0%	-3%	-8%	4%
Cc1cccc2sc(N(Cc3cccnc3)C(=O)CCS(=O)(=O)c3ccccc3)nc12	7%	/	22µM*	4%	19%	/
CCOC(=O)C1CCN(C(=O)c2ccc(-n3ccc4ccccc43)s2)CC1	?	/	3%	-10%	-52%	?
COc1ccc(C2C3=C(N=CN(CCN4CCOCC4)C3N)Oc3ccccc32)cc1OC (stereo not given)	/	/	/	-1%	/	8%
COc1ccc(-c2[nH][nH]c(=O)c2NC(=O)c2ccc(C)cc2)cc1	-1%	/	-1%	/	/	/
Cc1cccc(Cn2c(COc3ccc(Cl)cc3)nc3ccccc32)c1	-4%	/	8%	11%	-5%	-6%
CCOC(=O)c1cnc(-n2nc(C)cc2C)nc1NNc1nc(C)cc(C)n1	-1%	-4%	1%	5%	-2%	-17%
CN1CCN(C2=C(NS(=O)(=O)c3cccs3)C(=O)c3ccccc3C2=O)CC1	/	3%	-1%	-20%	6%	?
COC(=O)C(NNc1ccccc1C)(NC(=O)c1ccc(F)cc1)C(F)(F)F (stereo not given)	343%	1%	3%	-5%	-5%	-24%
Cc1ccccc1NC(=O)CCNC(=O)Cn1ccc2ccccc2c1=O	-2%	/	0%	0%	3%	4%[9.27 µM]
CCOC(=O)c1cc(-c2ccccc2)n(CC(=O)Nc2ccc(CC)cc2)c1C	-3%	/	0%	0%	-15%	/
NC(=O)c1ccsc1NC(=O)c1ccc(S(=O)(=O)N2CCCc3ccccc32)cc1	-13%	-1%	-4%	?	22%	18µM*
Cc1cc(N2CCN(c3ccccn3)CC2)n2cc(-c3ccccc3)nc2n1	28µM*	-5%	2%	/	-3%	-8%
COc1ccc(CCNC(=O)C(=O)NCC(c2ccco2)S(=O)(=O)c2ccc(F)cc2)cc1 (stereo not given)	1%	/	0%	0%	22%	/
SMILES	ClpP mod	p53 reactivator	Nrf2 activator	A549 viability	miR-21 act	Nrf2 inh
COc1cc(NC(=O)Nc2cccc(-c3noc(C)n3)c2)cc(OC)c1OC	-6%	/	4%	-4%	19%	/
c1ccc(CNCc2nnc(-c3cc4ccccc4[nH]3)s2)cc1	/	/	/	-2%	/	?
CCOC(=O)c1cc(-c2ccc(C)cc2)n(CC(=O)Nc2ccc(OC)c(Cl)c2)c1C	-9%	/	0%	?	0%	?
COC(=O)Cn1c(=NC(=O)c2cc(-c3cccs3)nc3ccccc23)sc2cc(S(N)(=O)=O)ccc21	?	-5%	4%	-4%	14%	-9%
CCc1ccc(C(=O)Cn2ncc(Cl)c(Cl)c2=O)cc1	1%	-28%	10µM*	3%	-5%	-14%
Cc1cc(NC(=O)c2cccc(S(=O)(=O)N(C)C)c2)n(-c2ccccn2)n1	1%	0%	0%	-12%	3%	26µM*
CCCCSCCCNC(=O)c1cn(CC)c2ccc(S(=O)(=O)N3CCCCCC3)cc2c1=O	1%	/	-1%	0%	-9%	5%
CC(C)Cn1cc(NC(=O)N2CCN(c3ccccc3F)CC2)c2ccccc2c1=O	4%	/	-1%	-5%	0%	?
COc1cccc(N2CCN(C(=O)C3CCCN(S(=O)(=O)c4cccc5nsnc45)C3)CC2)c1 (stereo not given)	-1%	/	0%	-10%	1%	16µM*
O=C(OCC1OC(n2cnc3c(N(C(=O)c4ccccc4)C(=O)c4ccccc4)ncnc32)C(O)C1F)c1ccccc1 (stereo not given)	-1%	8%	7%	?	0%	16µM*
COc1ccc(Cn2ccc3nc(C)c(C(=O)N4CCN(c5cc(C)ccc5C)CC4)cc3c2=O)cc1	-18%	/	3%	-23%	15%	-13%
Cc1ccc(C)c(S(=O)(=O)c2nnn3c2nc(NC(C)C)c2sccc23)c1	?	/	0%	?	21%	?
Cn1c(C(=O)NCC2CCCO2)cc2c(=O)n(C)c3ccccc3c21 (stereo not given)	4%	-3%	7%	1%	-2%	3%
Cc1cc(=O)[nH]c2ccc(O)cc12	4%	/	/	/	/	/
O=C(c1ccco1)N1CCCC(c2nc(-c3ccc(S(=O)(=O)NCc4ccccc4)cc3)no2)C1 (stereo not given)	-1%	?	-1%	-11%[1.84 µM]	24%	10µM*
CCCOc1ccc(C(=O)NNC(=S)NC(=O)CC)cc1	-1%	11%	0%	?	20%	4.6µM*
CCN(C(=O)CCS(=O)(=O)c1cc2[nH]c(=O)c(=O)[nH]c2cc1C)c1ccccc1	32µM*	/	-1%	1%	2%	16%

Screening results from PubChem.
